Screens as filed in PubChem BioAssay.
Tb PFK block: qHTS Assay to Find Inhibitors of T. brucei phosphofructokinase. ATP-dependent 6-phosphofructokinase (Trypanosoma brucei brucei), O15648. T. brucei PFK, ADP-Glo luminescence. Potency, µM (series often up to 57.5 µM), without a hit: top-dose activity, negative = inhibition, actives largely listed as inhibitors. 0.17% of 330,000 active;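 further: potency means the concentration at half of the fitted maximal effect; 0% = uninhibited 1x PFK enzyme wells and -100% = no-enzyme wells; nearly all actives have a fitted effect of over 60% in size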
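Compounds were pin-transferred as a titration series up to 57 uM into substrate buffer (0.5 mM F6P, 0.1 mM ATP, pH 8.0), then 1.25 nM PFK was added and reactions ran 45 min before ADP-Glo detection.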
Tb PGK inh: qHTS Assay to Find Inhibitors of Phosphoglycerate Kinase; Phosphoglycerate kinase, glycosomal (Trypanosoma brucei brucei), P07378; PGK/GAPDH coupled, Kinase-Glo luminescence, 60 min; Potency, µM (doses to about 57.5 µM), for the others: at the highest dose activity change, negative = inhibition, most hits filed as inhibitors; 0.043% of 380,000 active; AID 602233, 2012; further: potency means the concentration at half of the fitted maximal effect; nearly all actives have a fitted effect of over 60% in size
Target sequence (P07378 whole entry, looked up): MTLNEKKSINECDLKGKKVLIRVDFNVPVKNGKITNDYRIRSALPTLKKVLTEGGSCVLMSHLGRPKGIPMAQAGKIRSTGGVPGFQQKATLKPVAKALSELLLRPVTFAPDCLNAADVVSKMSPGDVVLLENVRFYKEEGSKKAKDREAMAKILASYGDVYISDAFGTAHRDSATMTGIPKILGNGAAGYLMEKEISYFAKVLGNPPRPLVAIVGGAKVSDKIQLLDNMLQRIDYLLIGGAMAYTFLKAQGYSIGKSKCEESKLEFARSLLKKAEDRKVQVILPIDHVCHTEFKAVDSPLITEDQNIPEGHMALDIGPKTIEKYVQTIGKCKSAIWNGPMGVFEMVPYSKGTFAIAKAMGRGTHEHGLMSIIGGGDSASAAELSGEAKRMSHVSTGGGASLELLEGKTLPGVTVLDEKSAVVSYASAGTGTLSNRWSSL
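Luminescent ATP detection (Kinase-Glo Plus) follows a 60-minute room-temperature incubation, with wells lacking PGK as controls. Buffer: 100 mM TEA (pH 7.6), 5 mM MgCl2, 0.01% Tween-20. Coupling enzyme GAPDH (100 nM final) supplies unstable 1,3-BPG in-well.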
BCR signal inh: qHTS Assay to Find Inhibitors of Chronic Active B-Cell Receptor Signaling; Potency, µM (series often up to 46.1 µM), for the others: at the highest dose activity change, negative = inhibition, hits mostly inhibitors; ABC-DLBCL IkBa-CBG/CBR reporter, luminescence ratio, 4 h; 0.05% of 340,000 active; active means well fitted inhibition curve with a large enough effect in the signal ratio, with a control signal flat, not every such curve was filed as active; inconclusive means small, poorly fitted or top-dose-only effect, or effect the other way, or a change in a side signal; the % refers to the signal ratio;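 further: potency means the concentration at half of the fitted maximal effect; plate controls were basal doxycycline-induced cells for no effect and cells given 10 µM MG132 for full effect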
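TMD8 ABC-DLBCL cells carrying doxycycline-inducible green luciferase fused to IkappaBalpha plus unfused red luciferase were exposed to compounds (up to 46 uM) for 4 hrs at 37C. Activity came from the overlap-corrected green/red luminescence ratio.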
Pin1 inh: qHTS Assay to Find Inhibitors of Pin1. Peptidyl-prolyl cis-trans isomerase NIMA-interacting 1 (Homo sapiens), Q13526. Pin1 FP peptide displacement, HiFluor488, 10 min. Potency, µM (highest dose often 115 µM), without a hit: top-dose activity, negative = inhibition, actives largely listed as inhibitors. 0.009% of 390,000 active. AID 504891, 2011; active means well fitted inhibition curve with a large enough effect in the polarisation, with a control signal flat, not every such curve was filed as active; inconclusive means small, poorly fitted or top-dose-only effect, or effect the other way, or a change in a side signal; inactive means no such curve, though single readings can be large or run the other way; the % refers to the polarisation; further: potency means the concentration at half of the fitted maximal effect
Target sequence (Q13526 whole entry, looked up): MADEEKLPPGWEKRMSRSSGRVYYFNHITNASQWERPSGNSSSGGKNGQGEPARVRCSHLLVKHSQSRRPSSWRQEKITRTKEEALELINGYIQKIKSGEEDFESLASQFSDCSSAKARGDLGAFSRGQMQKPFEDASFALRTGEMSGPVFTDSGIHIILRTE
PI4K2A block: qHTS for small molecular inhibitors of PI4K2A | purified PI4K2A, ADP-Glo luminescence, 1 h; stronger effect = lower value | activity change, negative = inhibition, % at 76.9 µM | 0.13% of 420,000 active | AID 1346378, 2018; in the data active means activity change below about -50%; inconclusive means mostly about -30% to -49%;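 further: -100% = wells without enzyme as full effect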
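Compounds are screened against recombinant PI4K2A using PI as substrate and ATP, the latter dispensed at 300 microM. Reactions run one hour at ambient temperature before ADP-Glo detection; full inhibition defined by wells lacking enzyme.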
* = called active by the depositor; i = inactive; ? = inconclusive; / = not tested or not shown. Shown are actives, neighbours in structure and some others; about 0.34% of the full set was active somewhere. Unless noted, the call rests on the fitted dose curve; in most records, active means well fitted curve in the direction sought with a large enough effect; inconclusive means small, poorly fitted or top-dose-only effect, or another doubt; inactive means no such curve, though single readings can be large; an effect the other way counts as inactive or inconclusive. Unless noted, on the % scale 0 is the no-effect control and ±100 the full control effect.

SMILES	Tb PFK block	Tb PGK inh	BCR signal inh	Pin1 inh	PI4K2A block
Cc1cccc(OC(=O)CN2C(=O)C3C4CCC(C4)C3C2=O)c1C (centres undefined)	0.3%	-7.2%	9.2%	-9.0%	-84.7*
O=S1(=O)N=C(Oc2ccccc2C(F)(F)F)c2ccccc21	/	/	/	-3.5%	/
O=C1CC2(CCCC2)CC(=O)N1	/	/	/	/	-2.7
O=C(O)c1ccc(N=Nc2c(O)[nH]c3ccccc23)cc1	-0.9%	-24.3%	?	12.3%	-62.1*
Cn1nnnc1SCC1=C(C(=O)O)N2C(=O)[C@@H](NC(=O)[C@H](O)c3ccccc3)[C@H]2SC1	2.9%	?	4.8%	3.16µM*	-12.8
c1ccc2sc(-c3ccc4c(c3)OCO4)nc2c1	-19.1%	?	?	?	-67.6*
c1ccc2nc(-c3nc4ccccc4[nH]3)ccc2c1	-19.8%	?	?	-1.8%	-65.9*
CN(C)C(=O)c1ccc(N=Nc2c(O)c3ccccc3[nH]c2=O)cc1	/	?	/	-0.4%	-14.0
CC(=O)N(c1ccc2oc(=O)sc2c1)S(=O)(=O)c1ccc(C(=O)O)cc1	?	-4.0%	11.9%	-13.5%	3.8
COc1ccc(C2=NC(C)(C)Cc3cc(OC)c(OC)cc32)cc1OC	-2.1%	-2.2%	?	-9.3%	0.3
COc1cc(/C=C2\C(=O)N(c3cccc(C(=O)O)c3)N=C2C)ccc1OCc1ccccc1	/	-8.7%	/	/	-59.0*
COc1ccc2cc3c(N)c(C(=O)NCc4ccco4)sc3nc2c1	-3.7%	-1.8%	?	?	-56.8*
O=C(c1ccc(-c2nc3ccccc3s2)s1)N1CCOCC1	-15.4%	?	?	10.9%	-66.5*
O=C1C=CC(=O)c2c(O)c(CO)c(CO)c(O)c21	/	8.91µM*	/	/	-52.7*
Cc1cccc(Nc2nc(C#N)nc(NC3CCCC3)n2)c1	/	/	/	7.7%	/
O=C(/C=C/c1ccco1)Nc1cccc(C(=O)Nc2ccccc2C(=O)O)c1	16.6%	31.6µM*	?	?	-15.0
COc1ccc(-c2ccc(CCC(=O)O)n2-c2ccccc2O)cc1	0.3%	1.5%	15.8µM*	13.7%	1.5
COCCN1C(=O)c2oc3ccccc3c(=O)c2C1c1ccc(OC)c(OC)c1 (centres undefined)	0.6%	28.2µM*	0.0%	-14.8%	3.6
COc1ccc(OC)c(-c2csc(NC(=O)COC(=O)c3ccc(NC(=O)CC#N)cc3)n2)c1	21.3µM*	?	4.9%	-3.1%	0.0
COc1ccc(OC)c(-c2csc(NC(=O)COC(=O)C3CCC3)n2)c1	-1.8%	i	-0.1%	-2.6%	-7.6
COc1ccccc1NC(=O)N1CCN(c2ccnc3cc(Cl)ccc23)CC1	-22.5%	12.7%	?	-3.9%	2.6
COc1ccc(-c2ccc(NC(=O)c3ccco3)cc2)nn1	-18.5%	?	?	3.7%	-53.2*
CC(c1ccccc1)c1nnc(NC(=O)Nc2ccccc2F)s1 (centres undefined)	-5.9%	-0.7%	8.3%	3.9%	-50.0*
COc1ccc(OC(=O)CN2C(=O)C3C4CCC(C4)C3C2=O)cc1 (centres undefined)	5.0%	5.2%	?	-5.4%	1.3
Cc1cc(C)cc(NC2=C(N)C(=O)c3ccccc3C2=O)c1	1.3%	-9.8%	3.9%	-7.2%	-50.3*
SMILES	Tb PFK block	Tb PGK inh	BCR signal inh	Pin1 inh	PI4K2A block
CCCC(=O)N(c1ccc2oc(=O)sc2c1)S(=O)(=O)c1ccccc1	4.9%	-1.7%	-33.8%	-4.6%	-50.5*
COc1ccc(C2c3c(oc4ccccc4c3=O)C(=O)N2CCN2CCOCC2)cc1OC (centres undefined)	/	-11.2%	/	-2.3%	0.2
COc1cc2c(ccc3cc(OC)c(OC)c(O)c32)cc1O	?	11.2µM*	?	?	-27.6
COc1cc(SC#N)ccc1N=Cc1c(C)[nH]n(-c2ccc(C)cc2C)c1=O	/	-7.4%	/	19.1%	-53.6*
COc1ccccc1N1CCN(c2ccnc3cc(Cl)ccc23)CC1	-1.4%	-2.4%	20µM*	-3.0%	-0.1
CC(=O)NC1C(=O)N(CCN2CCOCC2)c2ccc(C)cc21 (centres undefined)	-24.6%	20µM*	-15.8%	50.1µM*	-6.7
COc1ccc(-c2ccc(CCC(=O)O)n2-c2ccccc2C(F)(F)F)cc1	/	-3.4%	/	-3.6%	5.9
COc1cc2cccc(OC)c(=O)c2c(O)c1OC	8.9%	i	-0.8%	-0.9%	0.7
COc1ccc(CN(Cc2ccccc2)C(=O)c2ccccc2)cc1COc1ccc(NC(C)=O)cc1	/	/	/	18.5%	/
O=c1c(CO)cc(CO)cc(CO)c1O	-4.6%	-2.8%	-0.4%	?	-0.4
c1ccc(-c2cn3c(n2)-c2ccccc2C3)cc1	-12.2%	?	?	0.7%	-51.4*
Cn1nnnc1Sc1ncnc2scc(-c3cccc(C#N)c3)c12	/	/	/	3.9%	/
COc1cc2c(cc1OC)C(CC#N)=NC(C)(C)C2	-0.3%	-2.0%	16.4µM*	5.8%	4.6
COc1cccc(C=Nc2ccc3c(c2)OCCO3)c1O	0.0%	?	3.0%	-8.9%	-62.9*
Cn1c2cc(CO)sc2c2cnn(Cc3ccccc3F)c(=O)c21	/	/	/	-2.6%	/
CCc1ccccc1NC(=O)c1cccc(NC(=O)/C=C/c2ccco2)c1	-13.1%	-1.7%	?	23.8%	0.8
Cc1ccc(-c2nc3n(n2)Cc2ccccc2-3)cc1	-4.1%	-16.5%	?	1.2%	?
Cc1ccsc1/C=N/Nc1nc(=O)[nH]nc1C	-29.8%	28.2µM*	-21.4%	-3.6%	-71.4*
CC1=NN(c2cccc(C(=O)O)c2)C(=O)/C1=C\C=C\c1ccco1	21.3µM*	3.98µM*	?	/	?
Cc1occc1C(=O)N/N=C/c1ccc(N(C)C)cc1	?	25.1µM*	?	-7.1%	-86.6*
CCN1CCN(C(=O)c2ccc(-c3nc4ccccc4s3)s2)CC1	-0.6%	-4.7%	?	-3.0%	-8.1
COc1cc(/C=C2\C(=O)N(c3ccc(S(N)(=O)=O)cc3)N=C2C)ccc1OC(=O)c1ccco1	-10.5%	?	2.3%	-6.6%	-52.2*
CC[C@]12c3[nH]c4cc(CCC(=O)N(C)C)ccc4c3CCN1C(=O)[C@@H](CC(=O)NCCC1=CCCCC1)C[C@@H]2C(=O)N1CCN(C(=O)c2ccco2)CC1	0.4%	-8.8%	?	-2.2%	-0.1
CC[C@]12c3[nH]c4cc(-c5ccco5)ccc4c3CCN1C(=O)[C@@H](CC(=O)NCCC1=CCCCC1)C[C@@H]2C(=O)N1CCN(C(=O)c2ccco2)CC1	-26.6%	-12.0%	?	10.8%	-53.4*
